The text below walks through data of PubChem BioAssay (NCI).

Common to all, as to assay: NCI-60 one-dose screen, 48 h (100 = growth as untreated, 0 = no growth, -100 = all killed)
One assay deals with SK-MEL-2 melanoma. The conditions noted are these: 10 µM unless noted.
The next assay concerns EKVX NSCLC. The following applies: 10 µM unless noted.
The test system of a further assay is SN12C renal. The conditions noted are these: 10 µM unless noted.
The test system of another assay is UO-31 renal. The conditions noted are these: 10 µM unless noted.
In the next assay the test system is TK-10 renal. The following applies: 10 µM unless noted.
The next assay has as its system ACHN renal. The following applies: 10 µM unless noted.
In a further assay the test system is CAKI-1 renal. The following applies: 10 µM unless noted.
The next assay deals with CCRF-CEM leukemia. The following applies: 10 µM unless noted.
In a further assay the test system is MOLT-4 leukemia. The conditions noted are these: 10 µM unless noted.
For another assay, the system named is SR leukemia. The conditions noted are these: 10 µM unless noted.
Another assay relates to RPMI-8226 leukemia. The following applies: 10 µM unless noted.
The subject of the next assay is OVCAR-8 ovarian. The conditions noted are these: 10 µM unless noted.
The next assay deals with OVCAR-5 ovarian. The conditions noted are these: 10 µM unless noted.
The test system of a further assay is OVCAR-4 ovarian. The conditions noted are these: 10 µM.
The next assay relates to SK-OV-3 ovarian. The conditions noted are these: 10 µM unless noted.
Another assay deals with IGROV1 ovarian. The following applies: 10 µM unless noted.
Another assay relates to OVCAR-3 ovarian. The following applies: 10 µM unless noted.
A further assay relates to HS 578T breast. The conditions noted are these: 10 µM unless noted.
For a further assay, the system named is NCI/ADR-RES ovarian. The conditions noted are these: 10 µM unless noted.
For the next assay, the system named is A498 renal. The conditions noted are these: 10 µM unless noted.

The structures appear in SMILES notation. About 83,000 compounds went through this panel and 20% of them were active in at least one assay; those are over-represented in the sample as a whole.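 Plates (96-well) were seeded with cells, treated with compound at one concentration, and incubated for 48 hours before percent growth was determined.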 Values without a mark were called inactive. Active and inactive are the calls of the source. How the source made its calls: active means growth percent below 10; inactive means the rest.

For `O=C(O)CC1CCCCC1c1ccccc1` (stereo not given), the growth in the assay with SK-MEL-2 melanoma is 97.7%; with EKVX NSCLC, 115%; with SN12C renal, 105%; with UO-31 renal, 75.2%; in the assay on TK-10 renal, 100%; with ACHN renal it was 102%. Also, the growth is 103% in the assay on CAKI-1 renal; 101% with CCRF-CEM leukemia; 109% in the assay on MOLT-4 leukemia; 98.5% in the assay with SR leukemia; 104% with RPMI-8226 leukemia; 106% in the assay with OVCAR-8 ovarian. The growth in the assay with OVCAR-5 ovarian is 102%; in the assay on OVCAR-4 ovarian it was 109%; in the assay on SK-OV-3 ovarian, 104%; with IGROV1 ovarian it was 108%; in the assay on OVCAR-3 ovarian it was 118%; in the assay on HS 578T breast, 83%. For the same compound, in the assay on NCI/ADR-RES ovarian, the growth was 114%.
Take `CC(C)(C)c1cc(C(=O)Nc2ccccc2C(=O)NCCN)cc(C(C)(C)C)c1`: the growth is 20.3% in the assay with SK-MEL-2 melanoma; 17.8% with EKVX NSCLC; -30.8% (active) with SN12C renal; 27.9% in the assay with UO-31 renal; 75.5% in the assay with TK-10 renal; -90.3% (active) in the assay on ACHN renal. The growth was 45.4% with CAKI-1 renal; -8.48% (active) with CCRF-CEM leukemia; 20.6% in the assay with MOLT-4 leukemia; -28.6% (active) in the assay with SR leukemia; -25% (active) in the assay with RPMI-8226 leukemia; -43.7% (active) in the assay with OVCAR-8 ovarian. In addition, the growth in the assay on OVCAR-5 ovarian is 27%; in the assay with IGROV1 ovarian, 46.8%; with OVCAR-3 ovarian, 18.9%; in the assay with HS 578T breast, 75.3%; in the assay with NCI/ADR-RES ovarian, 23.2%.
Consider `OC(c1ccc(Cl)cc1)(c1ccc(Cl)cc1)C(O)(c1ccc(Cl)cc1)c1ccc(Cl)cc1`, for which the growth was 68.4% with SK-MEL-2 melanoma; 49% with EKVX NSCLC; 29.8% in the assay with SN12C renal; 25.7% with UO-31 renal; 29.1% in the assay on TK-10 renal; 61.8% in the assay on ACHN renal. Further, the growth in the assay on A498 renal is 64.4%; with CCRF-CEM leukemia, 32.8%; in the assay on MOLT-4 leukemia, 22.7%; in the assay on SR leukemia, 25.9%; with RPMI-8226 leukemia, 30.8%; in the assay on OVCAR-8 ovarian it was 56.8%. In addition, the growth is 71.7% in the assay with OVCAR-5 ovarian; 44.8% with OVCAR-4 ovarian; 35.9% with SK-OV-3 ovarian; 19.6% with IGROV1 ovarian; 40.7% with OVCAR-3 ovarian; 68.6% with HS 578T breast. Also, the growth in the assay with NCI/ADR-RES ovarian is 48.5%.
Consider `CCN(CC)c1ccc2cc(NC(=O)OCCNC(=O)CCNC(=O)[C@H](CC(C)C)NC(=O)C(C)(C)NC(=O)C(C)(C)NC(=O)[C@H](CC(C)C)NC(=O)CCNC(=O)C(C)(C)NC(=O)[C@H](CC(C)C)NC(=O)CCNC(=O)[C@@](C)(CC)NC(=O)[C@H](C)NC(=O)CCNC(=O)C(C)(C)NC(=O)[C@H](C)NC(=O)[C@@H]3CCCN3C(=O)[C@@](C)(CC)NC(=O)[C@H](Cc3ccccc3)NC(=O)C3CCCN3C(=O)C(C)(C)NC(=O)C3CCCN3C(=O)C(C)(C)NC(C)=O)c(=O)oc2c1` (stereo not given in full), for which the growth with SK-MEL-2 melanoma is -80.4% (active); with EKVX NSCLC, -100% (active); in the assay with SN12C renal it was -74.6% (active); with UO-31 renal, -80.5% (active); with TK-10 renal, -93.3% (active); with ACHN renal, -85.4% (active). Also, the growth with CAKI-1 renal is -92.4% (active); with CCRF-CEM leukemia it was -63.5% (active); in the assay with MOLT-4 leukemia it was -62% (active); in the assay on SR leukemia, -52.9% (active); in the assay on RPMI-8226 leukemia it was -60.4% (active); in the assay on OVCAR-8 ovarian, -74.8% (active). Moreover, the growth with OVCAR-5 ovarian is -87.7% (active); in the assay on OVCAR-4 ovarian, -94.9% (active); in the assay with IGROV1 ovarian it was -69.3% (active); in the assay with OVCAR-3 ovarian it was -100% (active); with HS 578T breast it was -60.1% (active); in the assay with NCI/ADR-RES ovarian, -93.5% (active).
With `CCN(CC)CCS(=O)(=O)CCNc1ccnc2cc(Cl)ccc12`, the growth was 15.2% in the assay with SK-MEL-2 melanoma; 26.7% with EKVX NSCLC; 18.5% with SN12C renal; -25.6% (active) with UO-31 renal; 13.5% with TK-10 renal; 7.29% (active) in the assay with ACHN renal. Besides, the growth in the assay with CAKI-1 renal is 8.63% (active); with CCRF-CEM leukemia, 3.54% (active); in the assay with MOLT-4 leukemia, -30.1% (active); with SR leukemia, 6.28% (active); with RPMI-8226 leukemia it was -4.96% (active); in the assay on OVCAR-8 ovarian, 14.5%. The growth in the assay on OVCAR-5 ovarian was 18.6%; in the assay with OVCAR-4 ovarian it was 24.7%; in the assay with SK-OV-3 ovarian it was 22.5%; in the assay with OVCAR-3 ovarian it was -14.9% (active).
With `Cc1cccc([N+](=O)[O-])c1I`, the growth in the assay with SK-MEL-2 melanoma was 112%; in the assay on EKVX NSCLC, 95.4%; with SN12C renal it was 107%; in the assay with UO-31 renal, 85.1%; in the assay on TK-10 renal it was 113%; in the assay on ACHN renal it was 105%. The growth with CAKI-1 renal is 100%; in the assay on CCRF-CEM leukemia, 87.2%; in the assay on MOLT-4 leukemia, 122%; in the assay on SR leukemia, 128%; in the assay on RPMI-8226 leukemia, 99.6%; in the assay with OVCAR-8 ovarian, 98.2%. The growth is 98.9% in the assay with OVCAR-5 ovarian; 110% in the assay with OVCAR-4 ovarian; 115% in the assay on SK-OV-3 ovarian; 113% with HS 578T breast; 109% in the assay on NCI/ADR-RES ovarian.
For `Cc1cc(-c2ccc(N=Nc3c(S(=O)(=O)O)cc4cc(S(=O)(=O)O)cc(N)c4c3O)c(C)c2)ccc1N=Nc1cc(S(=O)(=O)O)c2ccccc2c1O`, the growth in the assay with SK-MEL-2 melanoma is 111%; with EKVX NSCLC, 81.1%; in the assay with SN12C renal it was 98.1%; in the assay on UO-31 renal, 73.1%; in the assay with TK-10 renal, 102%; in the assay on ACHN renal, 95.4%. Further, the growth in the assay with CAKI-1 renal is 78.9%; in the assay with CCRF-CEM leukemia, 106%; in the assay on MOLT-4 leukemia, 102%; with SR leukemia it was 106%; with RPMI-8226 leukemia, 98.5%; in the assay with OVCAR-8 ovarian it was 96.6%. For the same compound, the growth was 93.4% in the assay with SK-OV-3 ovarian, 95.8% in the assay on IGROV1 ovarian, 90.7% in the assay with HS 578T breast and 97.2% with NCI/ADR-RES ovarian.
Take `O=C(O)c1cccc(CN2CCN(c3cc4c(cc3F)c(=O)c(C(=O)O)cn4C3CC3)CC2)c1O`: the growth in the assay on SK-MEL-2 melanoma was 101%; in the assay on EKVX NSCLC, 100%; in the assay on SN12C renal it was 102%; in the assay with UO-31 renal it was 81.6%; with TK-10 renal it was 96.6%; in the assay on ACHN renal, 103%. Besides, the growth in the assay on CAKI-1 renal is 88.7%; with CCRF-CEM leukemia, 101%; with MOLT-4 leukemia it was 105%; with SR leukemia, 87.5%; in the assay with RPMI-8226 leukemia, 103%; in the assay on OVCAR-8 ovarian, 96.7%. The growth in the assay on OVCAR-5 ovarian is 102%; with SK-OV-3 ovarian, 101%; in the assay on IGROV1 ovarian it was 101%; with OVCAR-3 ovarian, 106%; with HS 578T breast, 103%; in the assay with NCI/ADR-RES ovarian it was 101%.
